# Values joined by “and” are separate entries in the source; they are usually repeats but may differ in a detail not shown here. Equal values may be shown once. About 83,000 compounds went through this panel and 20% of them were active in at least one assay; those are over-represented in the sample as a whole.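 Method: cells in 96-well plates; compound added at one concentration; 48 h incubation; percent growth measured; values under 10 scored active.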 Active and inactive are the calls of the source.
# System: MDA-MB-468 breast
# Assay: NCI-60 one-dose screen, 48 h (100 = growth as untreated, 0 = no growth, -100 = all killed)
# Details: 10 µM unless noted
row,SMILES,growth
1,COc1cc([N+](=O)[O-])c2nc(C)ccc2c1[N+](=O)[O-],-9.11% (active)
2,O=NN(c1ccccc1)c1ccccc1,95% (inactive)
3,O=C(/C=C/c1ccccc1)N[C@@H](CO)Cc1cnc[nH]1,102% (inactive)
4,CC[C@H](C)[C@H](NC(=O)c1ncccn1)C(=O)N(C)[C@H](C[C@@H](OC(C)=O)c1nc(C(=O)N[C@@H](Cc2ccccc2)C[C@H](C)C(=O)OC)cs1)C(C)C,23% (inactive)
5,Oc1c(CCl)cc(Cl)cc1CCl,113% (inactive)
6,CC[C@H](C)[C@H](NC(=O)NC(C)(C)C)C(=O)N(C)[C@H](C[C@@H](OC(C)=O)c1nc(C(=O)N[C@@H](Cc2ccccc2)C[C@H](C)C(=O)OC)cs1)C(C)C,15.4% (inactive)
7,COC(=O)CCC1=C(C)c2cc3[n-]c(cc4nc(cc5[n-]c(cc1n2)c(CCC(=O)OC)c5C)C=C4C)cc3C.[Cd+2],81.6% (inactive)
8,CC(=O)O[C@H]1C[C@@H]2OC3C=C(C)CCC3(C)[C@@]1(C)[C@@]21CO1 (stereo partly specified),-26.7% (active) and -40.4% (active)
9,COc1cc([C@@H]2c3cc4c(cc3[C@H](OC(C)=O)[C@H]3COC(=O)[C@H]23)OCO4)cc(OC)c1OC,44.6% (inactive)
10,Cc1cc(N(CCCl)CCCl)ccc1C=Nc1ccccc1-c1ccccc1,2.49% (active)
11,CNc1ccc(C(=O)CC(O)CCC(C)C2OC(=O)CC(O)CC(=O)CC(O)CC(O)CC(O)CC(O)CC3(O)CC(O)C(C(=O)OC)C(CC(O[C@@H]4O[C@H](C)[C@@H](O)[C@H](N)[C@@H]4O)/C=C/C=C/C=C/C=C/C=C/C=C/C=C/C2C)O3)cc1 (stereo partly specified),36.5% (inactive)
12,CC1(C)N=C(N)N=C(N)N1c1cccc(C(=O)Nc2cccc(S(=O)(=O)F)c2)c1,94.6% (inactive)
13,COc1cc([N+](=O)[O-])c2ncccc2c1[N+](=O)[O-],0.105% (active)
14,COC(=O)C12CC(NC(=O)c3csc([C@@H](C[C@H](C(C)C)N(C)C(=O)[C@@H](NC(=O)[C@H]4CCCCN4C)C(C)C)OC(C)=O)n3)(C1)C2,42.5% (inactive)
15,O=NN1CCCc2cccc(O)c21,67.7% (inactive)
16,N#CC1=C(N)Oc2cc3c(cc2C1c1cccs1)OCO3 (stereo unspecified),6.33% (active)
17,CNC(=O)CCl,100% (inactive)
18,CCCCCN(CCCCC)CC(O)c1cc(Cl)ccc1OC (stereo unspecified),57.7% (inactive)

row,SMILES,growth
1,COc1cc(C2(C#N)CCN(C)CC2)cc(OC)c1OC,108% (inactive)
2,COc1cc(C=Nc2cccc(Br)c2)ccc1N(CCCl)CCCl,-18.8% (active)
3,CCOP(=O)(Cc1ccc(C#N)cc1)OCC,108% (inactive)
4,O=C1Nc2ccccc2C2c3cccn3-c3ccccc3CN12 (stereo unspecified),30.5% (inactive)
5,O=C(CCCCCCC(=O)Nc1ccc(N(CCCl)CCCl)cc1)NO,-64.2% (active)
6,CC1=C2C(=C[C@@](C)(C=O)[C@@H]2O)C(=O)[C@](C)(O)C12CC2,-66.7% (active)
7,CCCCCCCC[N+](C)(CCCCCCCC)CCCCCCCC,-90.1% (active)
8,O=NN1CCCCC1,106% (inactive)
9,NC(=Nc1ccccc1)N[N+](=O)[O-],92.2% (inactive)
10,OCCNC(Cc1ccccc1)c1ccc2c(c1)OCO2 (stereo unspecified),97.7% (inactive)
11,COC(=O)[C@@H](C)C[C@H](Cc1ccccc1)NC(=O)c1nc([C@@H](C[C@H](C(C)C)N(C)C(=O)[C@@H](NC(=O)[C@H]2CCCN2C)C(C)C)OC(C)=O)sc1C,1.81% (active)
12,CN1C(=O)NC(=O)C(N=Nc2ccc(Cl)cc2)C1=O (stereo unspecified),90.4% (inactive)
13,NCCc1cc(O)c(O)cc1O,96.2% (inactive)
14,Cc1ccccc1-n1c(/C=C\c2ccccn2)nc2ccccc2c1=O,3.39% (active)
15,O=C1OCC2=C1C(c1ccccc1)c1cc3c(cc1N2)OCO3 (stereo unspecified),-9.05% (active)
16,CC(C)C1c2ccc(O)cc2Oc2nc(N)c(C#N)c(N)c21 (stereo unspecified),90% (inactive)
17,CC(=O)OC1C(OC/C2=C/C3[C@@H](C(C)C)CC=C(C)[C@@H]3CC(OC(=O)/C=C/c3cn(C)cn3)[C@]3(C)C=C[C@@]2(O)O3)OCC(O)C1O (stereo partly specified),-19.2% (active)
18,CC[C@H](C)[C@H](NC(=O)C12CC(NC(C)=O)(C1)C2)C(=O)N(C)[C@H](C[C@@H](OC(C)=O)c1nc(C(=O)N[C@@H](Cc2ccccc2)C[C@H](C)C(=O)OC)cs1)C(C)C,5.12% (active)
